In PubChem BioAssay (EPA / NIEHS) one finds outcome and AC50 data, which are given here for 27 compounds.

What is called AC50 is the concentration at which the activity in the assay is half-maximal.

Results filed as inconclusive are left out. Active and inactive are the calls of the source. The calls were made as follows, unless noted: active = hit-call score of the fitted dose curve at least 0.9, where 1 is the maximum; inconclusive = response in the unintended direction; inactive = score below 0.9.

The target in experiment [1] is Oxysterols receptor LXR-alpha (Homo sapiens) (UniProt Q13133). The experiment can be described thus: ATG_LXRa_TRANS: Attagene TRANS-FACTORIAL HepG2 Assay for human Liver X Receptor alpha (LXRa) (AID 2282980). Conditions: HepG2 Attagene TRANS reporter, LXRa transactivation. The procedure, abridged:
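HepG2 cells were transiently transfected with multiplexed reporter units driven by chimeric LXRa–GAL4 fusion proteins, then dosed for 24 h. Reporter mRNA was quantified by RT-PCR, fluorescent labelling and capillary electrophoresis; gain of signal fitted against DMSO baseline.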

The target in experiment [2] is Oxysterols receptor LXR-beta (Homo sapiens) (UniProt P55055). Description: ATG_LXRb_TRANS: Attagene TRANS-FACTORIAL HepG2 Assay for human Liver X Receptor beta (LXRb) (AID 2282981). Conditions: HepG2 Attagene TRANS GAL4-LXRb reporter, mRNA. The procedure, abridged:
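In this TRANS format, exogenous chimeric NR-Gal4 protein activity, not endogenous factors, drives reporter expression in transfected human HepG2 cells. Exposure lasted 24 h; reporter mRNA was read by fluorescent capillary electrophoresis.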

Experiment [3] concerns the target Hepatocyte nuclear factor 4-alpha (Homo sapiens) (UniProt P41235). Description: ATG_HNF4a_TRANS: Attagene TRANS-FACTORIAL HepG2 Assay for human Hepatocyte Nuclear Factor 4 alpha (HNF4a) (AID 2282982). Conditions: HepG2 HNF4a transactivation reporter, mRNA readout. The procedure, abridged: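 Cells used were human HepG2, transiently carrying GAL4-UAS reporter units read out against exogenous NR-GAL4 chimeras. Reporter transcript levels after 24 h dosing were quantified by fluorescent RT-PCR and capillary electrophoresis.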

Experiment [4] is described as follows: ATG_M_32_TRANS: Attagene TRANS-FACTORIAL HepG2 Assay for M32 Transcription Factor (Internal Marker) (AID 2282984). The conditions noted are these: HepG2 Attagene TRANS M32 internal marker reporter. The procedure, abridged: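 Human hepatoma HepG2, transient MRTU transfection, 24 h treatment. RNA → RT-PCR → fluorescent primer extension → HpaI digest (2 h, 37 C) → CE. Positive-direction fit vs DMSO.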

Experiment [5] has as its target Nuclear receptor subfamily 4 group A member 2 (Homo sapiens) (UniProt P43354). The experiment can be described thus: ATG_NURR1_TRANS: Attagene TRANS-FACTORIAL HepG2 Assay for human Nuclear Receptor Related Protein 1 (NURR1) (AID 2282985). The conditions noted are these: HepG2 Attagene TRANS reporter, mRNA readout. A digest of the protocol: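 After 24 h chemical dosing, total RNA from transiently transfected HepG2 cells was reverse-transcribed and reporter cDNA PCR-amplified, FAM-labelled and analysed by capillary electrophoresis. Activity fitted in positive direction, DMSO as negative control.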

In experiment [6] the target is Transcriptional activator Myb (Homo sapiens) (UniProt P10242). Description: ATG_Myb_CIS: Attagene CIS-FACTORIAL HepG2 Assay for human Myeloblastosis (Myb) Proto-Oncogene Transcription Factor (AID 2282986; active = hit-call score of the fitted dose curve at least 0.9, where 1 is the maximum; inactive = score below 0.9). Conditions: HepG2 Attagene CIS-FACTORIAL Myb reporter transcription; actives raise or lower the signal. A digest of the protocol: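 After 24 h of compound dosing, total RNA from transfected HepG2 cells is reverse-transcribed and the reporter sequences amplified, labeled and separated by capillary electrophoresis. Values come from bidirectional fitting against DMSO.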
Transcriptional activator Myb (Homo sapiens), sequence (P10242 whole entry, looked up): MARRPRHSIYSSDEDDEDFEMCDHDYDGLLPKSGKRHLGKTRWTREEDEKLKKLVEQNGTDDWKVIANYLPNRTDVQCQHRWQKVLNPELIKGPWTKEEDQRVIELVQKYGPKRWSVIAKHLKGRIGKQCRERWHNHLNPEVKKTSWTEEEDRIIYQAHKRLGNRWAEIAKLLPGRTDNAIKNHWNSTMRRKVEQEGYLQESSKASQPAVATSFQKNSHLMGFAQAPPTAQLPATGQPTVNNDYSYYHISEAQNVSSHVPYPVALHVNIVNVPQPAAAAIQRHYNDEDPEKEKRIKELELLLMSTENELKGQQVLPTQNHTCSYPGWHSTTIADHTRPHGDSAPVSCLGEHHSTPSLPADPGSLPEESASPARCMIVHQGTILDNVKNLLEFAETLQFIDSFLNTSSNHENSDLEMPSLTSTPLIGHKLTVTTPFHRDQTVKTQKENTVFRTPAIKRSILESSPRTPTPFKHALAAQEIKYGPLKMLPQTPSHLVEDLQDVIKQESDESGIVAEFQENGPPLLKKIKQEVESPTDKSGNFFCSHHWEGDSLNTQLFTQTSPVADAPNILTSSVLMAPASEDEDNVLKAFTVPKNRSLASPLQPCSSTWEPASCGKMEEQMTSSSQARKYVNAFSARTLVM

For experiment [7], the target named is Nuclear respiratory factor 1 (Homo sapiens) (UniProt Q16656). Description: ATG_NRF1_CIS: Attagene CIS-FACTORIAL HepG2 Assay for human Nuclear Respiratory Factor 1 (NRF1) Orphan Gene (AID 2282987; active = hit-call score of the fitted dose curve at least 0.9, where 1 is the maximum; inactive = score below 0.9). The conditions noted are these: HepG2 NRF1 cis-element reporter, Attagene multiplex; actives raise or lower the signal. The procedure, abridged:
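Measured: fluorescent reporter-specific RT-PCR products from transfected HepG2 cells, separated by capillary electrophoresis. Exposure lasted 24 h. Analysis used bidirectional curve fitting with DMSO as negative control.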

Experiment [8] can be described thus: ATG_NFI_CIS: Attagene CIS-FACTORIAL HepG2 Assay for human Nuclear Factor I (NFI) (AID 2282989; active = hit-call score of the fitted dose curve at least 0.9, where 1 is the maximum; inactive = score below 0.9). Conditions: HepG2 cis-regulatory reporter, NFI response element transcription; actives raise or lower the signal. A digest of the protocol:
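Reporter transcripts were measured by RT-PCR with fluorescent primer extension and capillary electrophoresis 24 h post-treatment. HepG2 cells carried transiently transfected cis-regulated reporter constructs reporting endogenous factor activity; gain or loss fitted against DMSO baseline.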

For experiment [9], the target named is Bile acid receptor (Homo sapiens) (UniProt Q96RI1). The experiment can be described thus: ATG_FXR_TRANS: Attagene TRANS-FACTORIAL HepG2 Assay for Farnesoid X Receptor (FXR) (AID 2282979).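 Also: hits raise reporter mRNA above DMSO so AC50 marks FXR activation.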 The conditions noted are these: HepG2 Attagene TRANS FXR-GAL4 reporter transcription. A digest of the protocol:
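HepG2 cells transiently transfected with reporter constructs in which a chimeric FXR-GAL4 protein drives a GAL4-UAS reporter; 24 h compound exposure. Reporter mRNA measured by RT-PCR, FAM labelling, HpaI digestion and capillary electrophoresis; gain-of-signal versus DMSO.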

Experiment [10] can be described thus: ATG_M_06_TRANS: Attagene TRANS-FACTORIAL HepG2 Assay for M06 Transcription Factor (Internal Marker) (AID 2282983).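 As to AC50: potency for rise in reporter mRNA above DMSO baseline.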 The conditions noted are these: HepG2 Attagene TRANS M06 internal marker reporter. A digest of the protocol: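 HepG2 cells transiently transfected with multiplexed GAL4-UAS reporter transcription units; after 24 h compound exposure, reporter mRNA measured by RT-PCR, FAM-labelled primer extension, HpaI digestion and capillary electrophoresis. Gain-of-signal fitted versus DMSO baseline; background control readout.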

Hepatocyte nuclear factor 4-alpha (Homo sapiens), sequence (P41235 whole entry, looked up, the tested form may be a part): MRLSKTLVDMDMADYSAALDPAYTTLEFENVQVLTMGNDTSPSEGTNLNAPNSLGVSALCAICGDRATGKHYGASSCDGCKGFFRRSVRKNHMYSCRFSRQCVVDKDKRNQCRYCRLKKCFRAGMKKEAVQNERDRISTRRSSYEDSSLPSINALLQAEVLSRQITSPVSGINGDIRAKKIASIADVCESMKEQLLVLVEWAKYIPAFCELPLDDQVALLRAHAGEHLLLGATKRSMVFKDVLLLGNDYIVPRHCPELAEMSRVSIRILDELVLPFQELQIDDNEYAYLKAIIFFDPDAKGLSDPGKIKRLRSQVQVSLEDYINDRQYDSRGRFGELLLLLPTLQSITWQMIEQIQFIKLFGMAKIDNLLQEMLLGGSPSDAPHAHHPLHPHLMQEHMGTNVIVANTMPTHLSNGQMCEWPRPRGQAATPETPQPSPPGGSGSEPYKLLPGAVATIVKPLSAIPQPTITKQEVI
Bile acid receptor (Homo sapiens), sequence (Q96RI1 whole entry, looked up, the tested form may be a part): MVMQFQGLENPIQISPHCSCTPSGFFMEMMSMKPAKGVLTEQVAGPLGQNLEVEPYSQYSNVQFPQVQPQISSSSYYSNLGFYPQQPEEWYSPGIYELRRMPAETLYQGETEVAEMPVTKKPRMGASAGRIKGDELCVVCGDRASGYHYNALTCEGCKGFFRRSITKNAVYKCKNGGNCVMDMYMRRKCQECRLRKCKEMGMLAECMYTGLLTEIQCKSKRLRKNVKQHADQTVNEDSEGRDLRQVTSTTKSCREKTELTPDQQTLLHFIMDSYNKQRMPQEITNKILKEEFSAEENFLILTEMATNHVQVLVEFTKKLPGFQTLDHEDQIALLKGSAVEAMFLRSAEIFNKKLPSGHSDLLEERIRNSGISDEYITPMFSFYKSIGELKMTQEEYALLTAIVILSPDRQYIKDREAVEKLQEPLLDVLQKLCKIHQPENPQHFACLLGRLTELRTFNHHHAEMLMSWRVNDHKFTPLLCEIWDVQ
Nuclear receptor subfamily 4 group A member 2 (Homo sapiens), sequence (P43354 whole entry, looked up): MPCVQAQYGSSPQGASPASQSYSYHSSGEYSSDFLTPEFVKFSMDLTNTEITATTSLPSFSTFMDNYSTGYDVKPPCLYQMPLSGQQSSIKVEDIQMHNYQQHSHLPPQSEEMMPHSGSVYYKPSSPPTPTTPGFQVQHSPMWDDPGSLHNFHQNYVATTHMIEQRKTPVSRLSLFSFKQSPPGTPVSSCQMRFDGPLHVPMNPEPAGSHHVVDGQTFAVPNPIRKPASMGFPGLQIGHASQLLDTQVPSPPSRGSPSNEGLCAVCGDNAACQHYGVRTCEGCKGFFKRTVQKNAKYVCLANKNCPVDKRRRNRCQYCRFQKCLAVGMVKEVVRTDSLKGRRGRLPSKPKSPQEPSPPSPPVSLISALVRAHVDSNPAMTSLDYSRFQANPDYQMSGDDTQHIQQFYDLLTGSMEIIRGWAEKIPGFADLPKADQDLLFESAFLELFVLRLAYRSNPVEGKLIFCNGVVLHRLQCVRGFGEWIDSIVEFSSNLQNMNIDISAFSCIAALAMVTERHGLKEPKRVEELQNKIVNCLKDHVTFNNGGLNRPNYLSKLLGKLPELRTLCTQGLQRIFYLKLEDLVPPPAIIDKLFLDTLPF
Oxysterols receptor LXR-beta (Homo sapiens), sequence (P55055 whole entry, looked up, the tested form may be a part): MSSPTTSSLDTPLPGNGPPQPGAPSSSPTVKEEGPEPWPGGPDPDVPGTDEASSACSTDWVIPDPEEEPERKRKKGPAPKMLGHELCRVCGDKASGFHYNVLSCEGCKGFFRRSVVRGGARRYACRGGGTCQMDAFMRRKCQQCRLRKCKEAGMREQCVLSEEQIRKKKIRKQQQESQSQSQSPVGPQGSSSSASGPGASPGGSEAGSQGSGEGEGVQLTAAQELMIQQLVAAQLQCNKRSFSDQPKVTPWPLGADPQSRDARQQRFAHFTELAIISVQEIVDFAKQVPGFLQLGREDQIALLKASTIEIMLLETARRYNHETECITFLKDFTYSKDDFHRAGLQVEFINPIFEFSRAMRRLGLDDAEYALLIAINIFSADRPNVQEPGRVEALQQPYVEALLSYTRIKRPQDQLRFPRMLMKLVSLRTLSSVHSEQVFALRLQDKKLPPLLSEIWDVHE
Oxysterols receptor LXR-alpha (Homo sapiens), sequence (Q13133 whole entry, looked up, the tested form may be a part): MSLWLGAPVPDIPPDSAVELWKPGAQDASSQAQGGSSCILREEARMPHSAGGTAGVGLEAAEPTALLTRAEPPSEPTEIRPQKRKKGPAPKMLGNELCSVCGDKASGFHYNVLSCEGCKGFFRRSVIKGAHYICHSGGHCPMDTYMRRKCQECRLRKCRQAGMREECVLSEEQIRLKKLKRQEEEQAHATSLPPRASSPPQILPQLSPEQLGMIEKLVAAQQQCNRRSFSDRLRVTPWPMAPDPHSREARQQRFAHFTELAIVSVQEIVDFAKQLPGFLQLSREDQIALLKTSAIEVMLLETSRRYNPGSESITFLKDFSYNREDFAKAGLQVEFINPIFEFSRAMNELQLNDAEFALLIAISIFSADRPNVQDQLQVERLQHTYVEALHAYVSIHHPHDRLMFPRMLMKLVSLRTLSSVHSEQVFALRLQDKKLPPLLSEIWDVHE
Nuclear respiratory factor 1 (Homo sapiens), sequence (Q16656 whole entry, looked up): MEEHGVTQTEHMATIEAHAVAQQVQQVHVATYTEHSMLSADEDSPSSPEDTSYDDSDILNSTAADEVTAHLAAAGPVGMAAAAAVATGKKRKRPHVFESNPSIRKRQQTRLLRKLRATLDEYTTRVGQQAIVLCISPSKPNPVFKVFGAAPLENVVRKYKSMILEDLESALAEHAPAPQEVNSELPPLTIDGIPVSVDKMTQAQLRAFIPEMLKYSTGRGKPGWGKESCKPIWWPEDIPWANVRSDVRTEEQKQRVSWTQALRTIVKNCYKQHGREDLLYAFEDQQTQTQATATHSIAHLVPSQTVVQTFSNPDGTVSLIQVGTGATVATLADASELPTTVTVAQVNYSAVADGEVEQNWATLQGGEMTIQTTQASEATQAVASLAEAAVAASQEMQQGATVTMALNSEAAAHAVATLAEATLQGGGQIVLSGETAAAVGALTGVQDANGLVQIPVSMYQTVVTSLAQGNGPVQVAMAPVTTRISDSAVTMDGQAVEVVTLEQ

For `C[C@H]1O[C@@H](O[C@H]2[C@@H](O)C[C@H](O[C@H]3[C@@H](O)C[C@H](O[C@H]4CC[C@@]5(C)[C@H](CC[C@@H]6[C@@H]5C[C@@H](O)[C@]5(C)[C@@H](C7=CC(=O)OC7)CC[C@]65O)C4)O[C@@H]3C)O[C@@H]2C)C[C@H](O)[C@@H]1O`, the compound was classed as inactive in experiment [1], in [2], in experiment [3], in experiment [4] and in [5]. Also, the AC50 in experiment [6] was 0.428 µM (active); in experiment [7], 0.00312 µM (active); in experiment [8], 0.0705 µM (active).
For `CC/C=C\CCOC(=O)CC`, the compound was called inactive in experiment [9], in experiment [5], in experiment [6], in experiment [7] and in experiment [8].
As for `CC(C)=CCCC(C)CC(=O)O` (centres undefined), the result in experiment [1], in [2], in experiment [3], in [10], in [5] and in experiment [6] was inactive. In addition, the compound was called inactive in experiment [7] and in [8].
Turning to `O=c1c(O)c(-c2ccc(O)cc2)oc2cc(O)cc(O)c12`, the compound was called inactive in experiment [1], in experiment [2], in experiment [3], in experiment [10], in [4] and in experiment [5]. Besides, the outcome in experiment [6] and in [8] was inactive.
In the case of `C#CC(C)N(C)C(=O)Nc1ccc(Cl)cc1` (centres undefined), the compound was called inactive in experiment [1], in experiment [2], in experiment [3], in experiment [10], in experiment [5] and in experiment [6]. Moreover, the compound was classed as inactive in [7] and in experiment [8].
Regarding `NCCNc1cccc2ccccc12`, the compound was called inactive in [1], in experiment [2], in [3], in experiment [10], in experiment [4] and in [5]. In addition, the compound was called inactive in experiment [6] and in experiment [7]. In experiment [8], the half-maximal activity concentration (AC50) is 178 µM (active).
On to `Nc1c(Cl)cc(Cl)cc1[N+](=O)[O-]`, for which the compound was called inactive in experiment [1], in experiment [2], in experiment [3], in experiment [10], in experiment [4] and in [6]. The result in experiment [7] and in experiment [8] was inactive.
With `O=CN1CCOCC1`, the result in experiment [1], in [2], in experiment [3], in experiment [10], in [4] and in experiment [6] was inactive. For the same compound, the compound was called inactive in [7].
With `C#CC(C)(O)CC(C)C` (centres undefined), the compound was called inactive in [1], in experiment [2], in experiment [3], in experiment [4], in experiment [6] and in experiment [7]. Also, the outcome in experiment [8] was inactive.
As to `CC(C)C(OC(=O)c1ccccc1)C(C)(C)COC(=O)c1ccccc1` (centres undefined), in experiment [9], the AC50 is 20 µM (active). For the same compound, the result in experiment [5], in [6], in experiment [7] and in [8] was inactive.
With `Clc1cc(Cl)c(-c2c(Cl)c(Cl)cc(Cl)c2Cl)cc1Cl`, the compound was called inactive in [9], in [4], in [5], in [6], in experiment [7] and in experiment [8].
On to `C=C(C)[C@H]1CC=C(C)C(=O)C1`, for which the compound was classed as inactive in experiment [1], in [2], in experiment [3], in experiment [10], in [4] and in experiment [6]. Also, the compound was classed as inactive in experiment [7] and in experiment [8].
On to `C=Cc1ccc(C(C)(C)C)cc1`, for which the result in experiment [9], in experiment [5], in experiment [6] and in experiment [7] was inactive.
On to `OCCc1ccccc1`, for which the outcome in experiment [1], in experiment [2], in [3], in experiment [10], in experiment [5] and in [6] was inactive. Further, the outcome in [7] and in experiment [8] was inactive.
On to `OCC#CCO`, for which the call in [9], in [10], in [4], in experiment [6], in experiment [7] and in experiment [8] was inactive.
With `CCOC(=O)C(C#N)=C(c1ccccc1)c1ccccc1`, the outcome in experiment [9], in experiment [10], in experiment [4], in experiment [6] and in [8] was inactive. Also, the half-maximal activity concentration (AC50) in experiment [5] was 100 µM (active).
Regarding `C=CCCCCCCCCCC`, the result in experiment [1], in [2], in [3], in [4], in experiment [5] and in [6] was inactive. The result in experiment [7] and in experiment [8] was inactive.
Take `CCCCCCCCCCCCCCN(CCO)CCO`: the compound was called inactive in experiment [1], in experiment [2], in [3], in [5], in [6] and in [7]. Further, the half-maximal activity concentration (AC50) in experiment [10] is 162 µM (active); in experiment [8] it was 17.2 µM (active).
As to `C=C(CC(=O)O)C(=O)O`, the outcome in experiment [9], in experiment [10], in experiment [6], in experiment [7] and in experiment [8] was inactive.
Consider `COc1ccc(CCN2CCC(Nc3nc4ccccc4n3Cc3ccc(F)cc3)CC2)cc1`, for which the outcome in experiment [9], in experiment [10], in experiment [4], in [5], in experiment [6] and in [7] was inactive. The compound was classed as inactive in experiment [8].
`CCN(CCC#N)c1ccc(N=Nc2ccc([N+](=O)[O-])cc2)cc1`: the outcome in experiment [9], in experiment [10], in experiment [4], in experiment [6], in experiment [7] and in experiment [8] was inactive.
`CCOC(=O)CCc1ccccc1`: the compound was called inactive in [9], in experiment [4], in [5], in experiment [6] and in [7].
For `C1CCCCC1`, the outcome in [1], in experiment [2], in experiment [3], in experiment [4], in experiment [5] and in [6] was inactive. The outcome in experiment [7] and in [8] was inactive.
On to `ClC(c1ccccc1)(c1ccccc1)c1ccccc1`, for which the compound was called inactive in experiment [9], in experiment [10], in [6], in experiment [7] and in [8].
Turning to `C1=CC2C3C=CC(C3)C2C1` (centres undefined), the compound was called inactive in experiment [9], in experiment [10], in [5], in experiment [6] and in experiment [7].
Turning to `CCCCCCCCc1ccc(S(=O)(=O)O)cc1`, the compound was called inactive in experiment [9], in experiment [4] and in experiment [5]. Besides, the AC50 was 166 µM (active) in experiment [6], 146 µM (active) in [7] and 185 µM (active) in [8].
`COc1cc(C(C)C)ccc1C`: the outcome in [9], in [10], in experiment [6], in experiment [7] and in experiment [8] was inactive.
